Compound activity from PubChem.
The list is not random: actives were taken first. Their share in the collection is about 2%.
Yeast superoxide: lowers age-related superoxide in aged yeast cells. superoxide response (% of plate mean), % at 10 µM. 0.18% of 330,000 active. S. cerevisiae aged cells, superoxide DHE fluorescence; stronger effect = lower value. AID 2690;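 active means superoxide response under a set limit, about three screen SD below normal, cut at about 65% in these data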;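 further: yeast aged for seven days with compound at 30 °C before DHE staining; 100% = average MFI of all compound-treated wells on the plate with controls excluded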
Calb FLC: C. albicans growth modulation with fluconazole; C. albicans CaCi-2 (fluconazole-resistant clinical isolate) + fluconazole, Alamar Blue growth, 48 h; growth inhibition, % (no concentration beside the values); 0.57% of 300,000 active;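 active means growth inhibition above about 58% in most replicates, limit read from the data, passing the limit was not always enough; inconclusive means exactly half the replicates above a set limit; inactive means most replicates below a set limit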;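 further: all wells also contain fluconazole at 8 µg/ml as a sub-toxic cotreatment; 0% = median of DMSO wells and 100% = median of geldanamycin control wells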
PolyA inh: yeast polyadenylation inhibition | activity score, % at 12 µM | S. cerevisiae SKY197-pL101 polyadenylation reporter, beta-gal luminescence; efflux-impaired pdr1/pdr3 knockout yeast; score 100 = 6 SD above DMSO | 0.02% of 300,000 active;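 active means lowest replicate activity score at least 50, where 100 means six control SD above control mean; inconclusive means lowest score under 50 but half or more replicates reach 50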;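 further: yeast exposed to compound for 9 h at 30 °C; higher score means more reporter readthrough which indicates perturbed polyadenylation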
Platelet DG rel: platelet dense granule release activity; human platelet-rich plasma, SFLLRN dense granule ATP release, luminescence; AID 1663; 0.22% of 300,000 active; inhibition, %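 (compounds screened at 7.5 µM in platelet-rich plasma)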;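 active means mean replicate score, as percent of positive control, at or above 50; inconclusive means mean below 50 but at least one replicate at or above 50; inactive means mean and every replicate below 50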
SKKanGAS inh: inhibitors of SKKanGAS S. pyogenes growth in kanamycin (SK-promoter or general growth effect) | BacTiter-Glo, 6 h | inhibition, % at 7.5 µM | 1.3% of 300,000 active | AID 1662;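 active means mean replicate score, as percent of positive control median, at least 50; inconclusive means mean below 50 but one replicate at or above 50; inactive means mean and every replicate below 50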;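 further: strain carries kanamycin resistance gene driven by streptokinase promoter and grows in 40 µg/ml kanamycin; loss of luminescence reflects streptokinase promoter inhibition or plain growth inhibition; 0% = median of DMSO wells and 100% = positive control at its reference dose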
* marks the source's active call; other numbers are inactive results; ? = inconclusive; · = not tested or not shown.

SMILES	Yeast superoxide	Calb FLC	PolyA inh	Platelet DG rel	SKKanGAS inh
O=C(N/N=C/c1cccc(O)c1)c1ccc(COc2ccccc2Br)cc1	114.3	-0.7	7.5	-7.0	63.2*
O=C(O)C1=C[C@H](c2ccc(Br)cc2)C[C@H](OCc2ccc(CO)cc2)O1	·	-9.4	0.5	0.4	0.5
CCCNC(=O)c1ccc2c(=O)c(O)c(-c3cccc(Br)c3)[nH]c2c1	100.8	113.5*	0.5	0.9	-0.3
CCCn1c(NC(=O)C2COc3ccccc3O2)nc2ccccc21 (stereo unspecified)	107.3	4.0	-8.9	1.4	96.9*
CCSC(=S)c1c(C)[nH]n(-c2ccccc2)c1=O	109.8	8.9	5.5	1.5	57.0*
CC/C(=N/NC(=O)c1ccccc1O)c1c(C)[nH]n(-c2ccccc2)c1=O	112.1	101.1*	-4.0	0.0	95.4*
O=[N+]([O-])c1cc(NCCO)c(N2CCCCCC2)c2nonc12	113.1	-11.6	-15.3	4.1	0.4
CCCNC(=O)c1ccc2c(=O)c(O)c(-c3ccc(F)cc3)[nH]c2c1	91.1	88.9*	-13.7	10.4	1.6
Cc1cnc(NC(=O)C2CCC(C(C)(C)C)CC2)s1 (stereo unspecified)	112.2	1.9	15.0	-12.9	?
CCN(c1ccccc1)S(=O)(=O)c1ccc(C(=O)Nc2nnc(-c3ccco3)o2)cc1	125.1	?	-19.2	8.9	63.0*
CC(C)N(Cc1ccccc1)C(=O)CN1C(=O)NC2(CCCC2)C1=O	90.9	·	·	·	·
O=C(NC12CC3CC(CC(C3)C1)C2)c1ccc([N+](=O)[O-])o1	98.0	3.9	-0.5	21.1	93.0*
CCOC(=O)c1ccc(NC(=O)c2nc[nH]c2C(=O)N[C@@H](CC(C)C)C(=O)OCc2ccccc2)cc1	97.6	6.6	-7.8	0.7	62.6*
COC(=O)c1c(NC(=O)CCNCc2ccco2)sc2c1CCC2	97.8	-8.7	8.2	15.0	-11.0
NS(=O)(=O)c1ccc(NC(=O)/C=C/c2cn(-c3ccccc3)nc2-c2cccc(Cl)c2)cc1	99.0	-6.6	3.6	1.5	19.7
COc1ccccc1NC(=O)C(=O)NNC(=O)COc1ccc2ccccc2c1	118.8	26.4	0.1	12.6	67.1*
CCCN(Cc1nnc(-c2cccs2)o1)C(=O)CN1C(=O)NC2(CCCCC2C)C1=O (stereo unspecified)	114.3	·	·	·	·
CCn1c(NC(=O)c2ccccc2)nc2ccccc21	104.7	29.7	-9.7	1.5	22.9
COc1ccc(C#Cc2ccc3c(=O)c4ccccc4n(C)c3c2)cc1	106.2	1.5	-6.2	2.5	75.7*
CCCCN(CCCC)S(=O)(=O)c1ccc(C(=O)Nc2nnc(CSC)o2)cc1	94.0	1.2	-14.0	·	105.8*
CN(C)CCN(Cc1ccccc1)S(=O)(=O)c1ccc(-c2ccc(=O)[nH]n2)s1	86.4	-34.0	-10.4	51.3*	-0.2
Cc1cc(C)cc(NC(=S)NCCN2CCOCC2)c1	102.5	0.7	2.4	1.5	-3.7
c1ccc(-c2nc(C3CCCCC3)c3sccc3n2)cc1	104.7	1.6	7.6	-0.3	83.7*
NC(=NCCCCCCN=C(N)/N=C(\N)Nc1ccc(Cl)cc1)/N=C(\N)Nc1ccc(Cl)cc1	103.2	105.7*	6.9	1.5	102.6*
O=C(CNc1ccc2ccccc2c1)N/N=C/c1ccc([N+](=O)[O-])o1	174.5	59.3	-12.4	8.6	83.0*
SMILES	Yeast superoxide	Calb FLC	PolyA inh	Platelet DG rel	SKKanGAS inh
COc1cccc(C(=O)NC(=S)Nc2ccccc2N2CCCCC2)c1	87.5	10.6	-4.7	2.0	64.9*
C[C@H](N)c1nnc(SCc2c(Cl)cccc2Cl)o1	94.2	3.6	11.0	1.5	-2.6
COc1ccccc1C(=O)NNC(=S)NC(=O)c1cccs1	74.9	47.4	-50.3	0.3	103.6*
CCCCCCc1cc2cc(-c3nnc(-c4ccccc4O)o3)c(=O)oc2cc1O	102.8	19.8	-6.8	-3.4	98.4*
COc1cc(CC(=O)OCC(=O)NC2CCCCC2C)cc(OC)c1OC (stereo unspecified)	88.4	·	·	·	·
O=C(CN(c1cccc([N+](=O)[O-])c1)S(=O)(=O)c1ccccc1)NCc1ccccc1	88.7	-5.1	14.6	57.4*	-13.4
CCOc1ccc(NC(=O)C2CCCN(S(=O)(=O)c3cnc[nH]3)C2)cc1 (stereo unspecified)	87.9	-2.0	14.4	-17.1	2.6
CCN(CC)CCN(C(=O)CCS(=O)(=O)c1ccccc1)c1nc2cc3c(cc2s1)OCO3	94.2	8.0	-8.1	10.5	?
CC(=O)O[C@]1(C(C)=O)CC[C@H]2[C@@H]3C[C@H](C)C4=CC(=O)CC[C@]4(C)[C@H]3CC[C@@]21C	91.8	·	15.2	-3.6	-3.8
CCOC(=O)C1=NN(C(=O)c2ccc(C)cc2)C(O)(c2ccc(Cl)cc2)C1 (stereo unspecified)	94.1	?	-24.9	-0.8	55.3*
CCOC(=O)Cc1ccc2sc(-c3ccccc3)nc2c1	100.9	-9.1	-25.1	55.1*	16.9
Cc1[nH]c2ccccc2c1/C=N/Nc1ccc([N+](=O)[O-])cc1S(=O)(=O)Nc1ccc(Cl)cc1	129.8	27.8	3.0	5.7	101.9*
O=C(O)c1ccccc1C(=O)Nc1ccc(Oc2cccc3ccccc23)cc1	·	-37.9	-9.2	3.6	-4.4
CCCN(CCC)S(=O)(=O)c1ccc(C(=O)Nc2nnc(-c3cc(OC)cc(OC)c3)o2)cc1	119.0	-0.1	-7.4	-0.2	102.1*
O=C(NC(=S)NCc1ccccc1)c1ccccc1F	91.6	0.9	-5.3	6.2	1.3
CC(=O)NC(c1cc(Cl)c2cccnc2c1O)C1CC1 (stereo unspecified)	84.3	·	·	·	·
Cc1nc2sc(-c3ccccc3)cc2c(=O)n1-n1cccc1	118.2	-4.9	-17.0	-4.2	-7.7
Clc1ccccc1CN(Cc1ccccc1)c1ncnc2nc[nH]c12	104.7	6.4	-7.7	-1.2	50.8*
COc1ccc(N2CCN(C3CCCN(C(=O)CCN4CCCCO4)C3)CC2)cc1 (stereo unspecified)	·	-1.0	10.7	-7.0	-2.8
Cc1ccc2[nH]c3c(N4CCc5ccccc5C4)ncnc3c2c1	86.8	59.6	-28.6	0.5	34.2
O=C(N/N=C/c1cc(Cl)cc(Cl)c1O)c1ccncc1	94.1	2.1	-1.8	6.5	87.5*
Cn1c(Oc2ccccc2NCc2cc(Br)ccc2O)cc(=O)n(C)c1=O	100.9	-2.3	-3.7	-58.4	58.7*
CC(C)(C)CC(=O)N1CCC(c2nc3c(nnn3Cc3c(F)cccc3Cl)c(=O)[nH]2)CC1	85.2	0.8	0.2	-3.2	73.8*
COc1ccc(CNC(=O)CN(Cc2ccc(OC)cc2)C(=O)CCC(=O)Nc2ccccn2)cc1	90.2	-4.5	-6.5	-4.9	-0.9
Cc1ccc(-c2nn(-c3ccccc3)cc2NC(=O)CCl)cc1	94.9	-26.5	-12.3	-24.9	-3.5
Cc1cc(N/N=C/c2ccc(N(C)C)cc2)nc(NCc2ccccc2)n1	93.6	14.6	-3.2	0.7	0.3
O=C1c2cccc3c([N+](=O)[O-])ccc(c23)C(=O)N1c1ccccn1	81.6	7.0	-39.8	-0.4	4.1
CC(C)OC(=O)c1c(NS(=O)(=O)c2ccccc2)sc2c1CCCC2	104.3	·	-20.1	-1.1	96.7*
